Laboratory results as given in PubChem BioAssay AID1159580 (chemical genetic matrix, 2015).
Hit rate of the full screen: of about 5,500 compounds, about 2,000 (36%) were called active. Another 18% or so got no clear call; they are omitted. This is one part of the list. Values without a mark were called inactive. No stated cut-off is given here; in the data, active means normalized growth mostly below about 0.91 (no sharp cut-off); inconclusive means no clear call, values can overlap the other calls; inactive means mostly above about 0.92.

Assay: chemical genetic growth profiling, strain panel (AID 1159580);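 further: tested at 20 µM; growth read once vehicle control cultures reached saturation at 30 °C; 1 = growth at the plate median or of vehicle wells; lower values mean less growth of the strain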
Details: S. cerevisiae deletion strains, growth OD

O=C(O)C1=CC(=C(c2ccc(O)c(C(=O)O)c2)c2ccc(O)c(C(=O)O)c2)C=CC1=O
normalized growth (locus YAL013W, strain DEP1, hits give low values): 0.976
normalized growth (locus YAL021C, strain ccr4, hits give low values): 0.952
normalized growth (locus YAL026C, strain drs2, hits give low values): 0.983
normalized growth (locus YAL030W, strain snc1, hits give low values): 0.986
normalized growth (locus YAL040C, strain CLN3, hits give low values): 1.02
normalized growth (locus YBL061C, strain skt5, hits give low values): 0.963
normalized growth (locus YBR009C, strain hhf1, hits give low values): 1
normalized growth (locus YBR023C, strain chs3, hits give low values): 0.976
normalized growth (locus YBR171W, strain sec66, hits give low values): 0.963
normalized growth (locus YBR231C, strain swc5, hits give low values): 0.954
normalized growth (locus YBR279W, strain paf1, hits give low values): 0.968
normalized growth (locus YCL011C, strain gbp2, hits give low values): 0.974
normalized growth (locus YCL016C, strain dcc1, hits give low values): 0.995
normalized growth (locus YCL061C, strain MRC1 (second series), hits give low values): 0.98
normalized growth (locus YCL061C, strain MRC1, hits give low values): 0.999
normalized growth (locus YCL069W, strain vba3, hits give low values): 0.972
normalized growth (locus YCR088W, strain abp1, hits give low values): 0.985
normalized growth (locus YDL005C, strain med2, hits give low values): 0.966
normalized growth (locus YDL040C, strain nat1, hits give low values): 0.987
normalized growth (locus YDR001C, strain nth1, hits give low values): 0.992
normalized growth (locus YDR069C, strain doa4, hits give low values): 0.917
normalized growth (locus YDR137W, strain rgp1, hits give low values): 1.06
normalized growth (locus YDR150W, strain NUM1, hits give low values): 0.97
normalized growth (locus YDR159W, strain sac3, hits give low values): 1.03
normalized growth (locus YDR195W, strain ref2): 1
normalized growth (locus YDR297W, strain sur2, hits give low values): 0.978
normalized growth (locus YDR334W, strain swr1, hits give low values): 0.957
normalized growth (locus YDR335W, strain msn5, hits give low values): 0.965
normalized growth (locus YDR392W, strain spt3, hits give low values): 0.95
normalized growth (locus YEL003W, strain gim4, hits give low values): 0.973
normalized growth (locus YEL037C, strain rad23, hits give low values): 0.966
normalized growth (locus YEL061C, strain CIN8 (second series), hits give low values): 0.979
normalized growth (locus YER002W, strain NOP16, hits give low values): 1.02
normalized growth (locus YER015W, strain faa2, hits give low values): 0.952
normalized growth (locus YER016W, strain bim1, hits give low values): 0.985
normalized growth (locus YER111C, strain swi4, hits give low values): 0.961
normalized growth (locus YER155C, strain BEM2 (second series), hits give low values): 0.953
normalized growth (locus YFR010W, strain ubp6, hits give low values): 0.976
normalized growth (locus YGL167C, strain pmr1, hits give low values): 0.97
normalized growth (locus YGL173C, strain kem1, hits give low values): 0.984
normalized growth (locus YGL227W, strain vid30, hits give low values): 0.988
normalized growth (locus YGL240W, strain doc1, hits give low values): 0.985
normalized growth (locus YGL253W, strain hxk2, hits give low values): 0.978
normalized growth (locus YGR229C, strain SMI1, hits give low values): 0.823 (active)
normalized growth (locus YHR013C, strain ard1, hits give low values): 0.952
normalized growth (locus YHR027C, strain rpn1, hits give low values): 0.98
normalized growth (locus YHR030C, strain SLT2, hits give low values): 1.01
normalized growth (locus YHR079C, strain IRE1, hits give low values): 1
normalized growth (locus YHR142W, strain chs7, hits give low values): 0.946
normalized growth (locus YJL092W, strain hpr5, hits give low values): 0.97
normalized growth (locus YJL095W, strain BCK1 (second series), hits give low values): 0.963
normalized growth (locus YJL095W, strain BCK1, hits give low values): 0.982
normalized growth (locus YJL115W, strain asf1, hits give low values): 0.999
normalized growth (locus YJL129C, strain trk1, hits give low values): 1.01
normalized growth (locus YJL154C, strain vps35, hits give low values): 0.982
normalized growth (locus YJL164C, strain tpk1, hits give low values): 0.969
normalized growth (locus YJL166W, strain qcr8, hits give low values): 0.979
normalized growth (locus YJL187C, strain SWE1, hits give low values): 0.969
normalized growth (locus YJR066W, strain TOR1, hits give low values): 0.877
normalized growth (locus YJR075W, strain HOC1, hits give low values): 0.974
normalized growth (locus YKL160W, strain elf1, hits give low values): 0.976
normalized growth (locus YKR026C, strain gcn3, hits give low values): 0.989
normalized growth (locus YKR091W, strain srl3, hits give low values): 0.981
normalized growth (locus YLL001W, strain dnm1, hits give low values): 0.998
normalized growth (locus YLL026W, hits give low values): 0.985
normalized growth (locus YLL041C, strain sdh2, hits give low values): 0.981
normalized growth (locus YLR027C, strain aat2, hits give low values): 0.981
normalized growth (locus YLR113W, strain HOG1, hits give low values): 1.05
normalized growth (locus YLR221C, strain rsa3, hits give low values): 0.983
normalized growth (locus YLR258W, strain gsy2, hits give low values): 0.967
normalized growth (locus YLR262C, strain YPT6 (second series), hits give low values): 0.973
normalized growth (locus YLR320W, strain mms22, hits give low values): 0.985
normalized growth (locus YLR342W, strain FKS1, hits give low values): 0.978
normalized growth (locus YLR357W, strain rsc2, hits give low values): 0.857
normalized growth (locus YLR370C, strain arc18, hits give low values): 0.98
normalized growth (locus YLR384C, strain iki3, hits give low values): 0.957
normalized growth (locus YML120C, strain ndi1, hits give low values): 0.978
normalized growth (locus YMR058W, strain fet3, hits give low values): 0.714 (active)
normalized growth (locus YMR125W, strain sto1, hits give low values): 0.958
normalized growth (locus YMR129W, hits give low values): 0.989
normalized growth (locus YMR205C, strain PFK2, hits give low values): 1.01
normalized growth (locus YMR231W, strain pep5, hits give low values): 0.946
normalized growth (locus YNL071W, strain lat1, hits give low values): 0.974
normalized growth (locus YNL175C, strain NOP13, hits give low values): 1
normalized growth (locus YNL183C, strain NPR1, hits give low values): 0.913
normalized growth (locus YNL197C, strain WHI3, hits give low values): 1
normalized growth (locus YNL209W, strain ssb2, hits give low values): 0.952
normalized growth (locus YNL224C, strain SQS1, hits give low values): 1.03
normalized growth (locus YNL248C, strain rpa49, hits give low values): 0.999
normalized growth (locus YNL322C, strain KRE1 (second series), hits give low values): 0.999
normalized growth (locus YNL322C, strain KRE1, hits give low values): 0.93
normalized growth (locus YNR049C, strain mso1, hits give low values): 0.992
normalized growth (locus YOR001W, strain rrp6, hits give low values): 0.959
normalized growth (locus YOR070C, strain gyp1, hits give low values): 0.995
normalized growth (locus YOR080W, strain dia2, hits give low values): 0.988
normalized growth (locus YOR083W, strain WHI5 (second series), hits give low values): 0.999
normalized growth (locus YOR083W, strain WHI5, hits give low values): 0.97
normalized growth (locus YOR106W, strain vam3, hits give low values): 0.836 (active)
normalized growth (locus YOR231W, strain MKK1, hits give low values): 1.01
normalized growth (locus YOR265W, strain rbl2, hits give low values): 0.99
normalized growth (locus YOR270C, strain vph1, hits give low values): 0.942
normalized growth (locus YOR290C, strain snf2, hits give low values): 0.966
normalized growth (locus YPL051W, strain arl3, hits give low values): 0.907 (active)
normalized growth (locus YPL055C, strain LGE1, hits give low values): 0.961
normalized growth (locus YPL078C, strain atp4, hits give low values): 0.982
normalized growth (locus YPL106C, strain sse1, hits give low values): 0.915
normalized growth (locus YPL240C, strain hsp82, hits give low values): 0.973
normalized growth (locus YPL256C, strain CLN2, hits give low values): 1.06
